Results as given in PubChem BioAssay.
“And” between values parts separate entries of the source, which are not always exact repeats. Equal entries are not always repeated. Inconclusive results are not listed. For some of these results: Results with a measured potency or affinity are listed apart. The source made the active and inactive calls. Unless noted, no rule for the calls is given here.

Assays:
[1] = target: ATP-dependent translocase ABCB1 (Homo sapiens) (UniProt P08183); experiment: P-glycoprotein substrate transport blockade – cell-based (AID 377; in the data active = fluorescence slope change above about 50%); details: MDR1-expressing cells, fluorescent substrate accumulation slope; stronger effect = higher value; concentration not given here
[2] = blockers of polyQ-driven CASP3 activation – cell-based (AID 1583); details: polyglutamine-induced caspase-3 activation, cell assay; stronger effect = higher value;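 tested at 10 µM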
[3] = restoration of touch response, mutant HTT neurons – whole organism, C. elegans mechanosensory neurons, N-terminal huntingtin (AID 1599); details: C. elegans polyQ-huntingtin mechanosensory neurons, stronger effect = higher value
[4] = glutamate transport activators, MN-1 cells, MN-1 cell line (AID 1612); details: MN-1 motor neuron cells, stronger effect = higher value;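 also: tested at 1 µM final; 0% = mean of DMSO vehicle wells on each plate; positive means more glutamate uptake than control and negative means less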
[5] = GFP-Q80 aggregate reduction, neuronal-like cells, cell-based, NGF-treated PC12, GFPQ80 (AID 1614); details: PC12 NGF-treated GFP-polyQ80 inclusion reduction;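 also: lower means fewer inclusions and 0 means no inclusions at all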
[6] = 75Q-TubH aggregate inhibition, S. cerevisiae, yeast (AID 1616); details: S. cerevisiae 75Q-TubH polyglutamine aggregation suppression; stronger effect = higher value
[7] = compounds altering circadian rhythm period length – cell-based, LOPAC library, luminescence reporter (AID 2774); details: circadian reporter cells, at 7 µM, actives lie on both sides;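 also: values are relative to mean of DMSO wells on each plate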
[8] = compounds altering viability of human ES cells (AID 493140); details: human embryonic stem cell survival screen; stronger effect = higher value;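 also: cells exposed to compounds for four days before counting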
[9] = system: Aerobactin synthetase IucA (Klebsiella pneumoniae, hypervirulent); experiment: biochemical IucA inhibition screen of LOPAC library by absorbance (AID 1346212); details: IucA enzyme assay, absorbance (OD) readout; stronger effect = lower value;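 tested at 8 µM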;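 also: 100% = no compound wells and 0% = no enzyme wells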
[10] = system: Hepatitis C virus NS3 helicase; experiment: blockers of NS3h binding to ssDNA – biochemical, fluorescence polarization, LOPAC1280 library, primary screen (AID 687035; in the data active = inhibition above about 37%); details: Purified HCV NS3 helicase, Cy5-dT15 ssDNA binding fluorescence polarization; stronger effect = higher value; concentration not given here
[11] = compounds altering Cy5-DNA-NS3h complex signal – biochemical, LOPAC1280, artefact control for HCV NS3 helicase inhibitor project (AID 687037); details: Cy5-DNA-NS3h complex fluorescence interference counterscreen
[12] = modulation of C. elegans fzo-1 (AID 1259413);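 also: fzo-1 mutant C. elegans worms in liquid wells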; details: C. elegans fzo-1 modulator screen, mean read-out; stronger effect = higher value
[13] = blockers of cellular phospholipid synthesis – cell-based, LOPAC library, screen 4, primary screen (AID 1347384); details: animal cells, phospholipid biosynthesis inhibition screen; at 10 µM
[14] = system: F380Y; experiment: BK channel mutant inhibitors and activators – cell-based, U2OS BacMam, thallium flux, beta subunits, selectivity assay, profiling panel (AID 1259406;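 active = thallium flux through the channel raised or lowered by more than 3 SD from vehicle-only wells, actives on both sides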;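 also: initial slope of Thallos dye fluorescence rise after thallium is added; log ratio against the mean of 0.3% DMSO vehicle wells on the same plate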); details: U2OS BacMam BK variants, at 30 µM
[15] = system: F380Y/beta2Delta; experiment: as above; details: U2OS BacMam BK variants, at 30 µM
[16] = system: R275C; experiment: as above; details: U2OS BacMam BK variants, at 30 µM
[17] = system: R275C/beta1; experiment: as above; details: U2OS BacMam BK variants, at 30 µM
[18] = system: R275C/beta2Delta; experiment: as above; details: U2OS BacMam BK variants, at 30 µM
[19] = growth inhibition, single agents and combos, ICB984, cell-based, cisplatin or BGB combos, synergistic combos for chromothripsis tumors (AID 1671451); details: ICB984 medulloblastoma cells, drug combinations, stronger effect = higher value;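 also: cells exposed for 96 hours before readout; 0% = vehicle DMSO and 100% = killing by high DMSO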

Sequence of ATP-dependent translocase ABCB1 (Homo sapiens) (P08183 whole entry, looked up): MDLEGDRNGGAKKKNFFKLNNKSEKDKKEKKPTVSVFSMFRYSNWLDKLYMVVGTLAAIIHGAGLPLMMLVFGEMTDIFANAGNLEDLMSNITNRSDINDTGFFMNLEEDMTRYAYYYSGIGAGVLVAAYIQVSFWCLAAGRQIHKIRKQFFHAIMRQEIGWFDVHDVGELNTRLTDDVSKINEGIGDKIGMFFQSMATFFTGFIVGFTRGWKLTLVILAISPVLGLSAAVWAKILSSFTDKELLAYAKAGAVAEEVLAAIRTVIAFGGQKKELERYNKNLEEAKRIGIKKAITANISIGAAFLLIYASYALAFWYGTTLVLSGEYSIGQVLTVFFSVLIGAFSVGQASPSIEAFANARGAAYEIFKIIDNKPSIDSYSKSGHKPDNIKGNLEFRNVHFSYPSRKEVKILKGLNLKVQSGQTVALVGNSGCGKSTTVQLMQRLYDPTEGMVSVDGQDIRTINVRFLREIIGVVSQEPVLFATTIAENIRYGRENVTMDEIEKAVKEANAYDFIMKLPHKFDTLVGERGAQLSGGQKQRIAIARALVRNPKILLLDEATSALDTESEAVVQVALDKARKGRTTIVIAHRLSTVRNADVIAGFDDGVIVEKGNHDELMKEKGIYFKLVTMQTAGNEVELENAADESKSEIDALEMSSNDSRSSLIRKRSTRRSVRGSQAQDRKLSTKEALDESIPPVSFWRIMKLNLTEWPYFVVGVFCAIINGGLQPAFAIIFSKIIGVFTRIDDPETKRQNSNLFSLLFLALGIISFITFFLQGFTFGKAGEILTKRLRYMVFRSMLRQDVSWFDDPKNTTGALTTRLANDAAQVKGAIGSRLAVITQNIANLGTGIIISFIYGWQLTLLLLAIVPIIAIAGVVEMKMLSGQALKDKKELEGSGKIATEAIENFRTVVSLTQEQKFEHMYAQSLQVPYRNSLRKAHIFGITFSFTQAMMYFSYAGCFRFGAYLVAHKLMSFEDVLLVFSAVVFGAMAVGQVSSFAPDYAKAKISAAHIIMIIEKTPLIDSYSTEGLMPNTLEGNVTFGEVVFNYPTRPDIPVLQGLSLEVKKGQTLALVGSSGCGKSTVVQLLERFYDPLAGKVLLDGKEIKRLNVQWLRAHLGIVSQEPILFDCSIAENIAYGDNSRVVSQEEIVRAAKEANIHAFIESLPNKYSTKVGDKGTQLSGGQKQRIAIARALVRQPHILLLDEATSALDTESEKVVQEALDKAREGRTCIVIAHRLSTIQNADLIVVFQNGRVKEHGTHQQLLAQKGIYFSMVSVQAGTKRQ

c1ccc2nc(N3CCNCC3)ccc2c1
fluorescence slope change [1]: 25.1% (inactive)
inhibition [2]: -24.6%
rescue above control [3]: -5.3
glutamate uptake change [4]: -14.6%
inclusion score [5]: 2
aggregation suppression score [6]: 1.33
period change [7]: -0.04 h (inactive)
survival [8]: 8.75 (inactive)
remaining activity [9]: 114% (inactive)

CC(C)N(CCC(C(N)=O)(c1ccccc1)c1ccccn1)C(C)C (stereo unspecified)
fluorescence slope change [1]: 52.1% (active)
inhibition [2]: -16.9%
rescue above control [3]: -8.3
glutamate uptake change [4]: 24.3%
inclusion score [5]: 2
aggregation suppression score [6]: 1.38
period change [7]: 0.265 hour (inactive) and -0.11 hour (inactive)
survival [8]: 11.6 (inactive)
inhibition [10]: 0% (inactive) and -1% (inactive)
fluorescence ratio (interference) [11]: 1 (inactive)
mean signal [12]: 254 (inactive)
remaining activity [9]: 98.9% (inactive) and 93.2% (inactive)
outcome [13]: inactive
log fold change Tl+ flux [14]: -0.0248 (inactive)
log fold change Tl+ flux [15]: 0.00612 (inactive)
log fold change Tl+ flux [16]: 0.00817 (inactive)
log fold change Tl+ flux [17]: -0.022 (inactive)
log fold change Tl+ flux [18]: -0.0143 (inactive)

O=C(O)CCCc1ccc(N(CCCl)CCCl)cc1
inhibition [2]: 25.6%
rescue above control [3]: -3.71
glutamate uptake change [4]: -0.49%
aggregation suppression score [6]: 0.0151
period change [7]: -0.09 h (inactive)
survival [8]: 4.5 (inactive)
inhibition [10]: -3% (inactive)
fluorescence ratio (interference) [11]: 1 (inactive)
mean signal [12]: 236 (inactive)
remaining activity [9]: 115% (inactive)
inhibition ([19]; BGB IC20 combo, at 0.005 µM): -3.85%
inhibition ([19]; BGB IC40 combo, at 0.005 µM): -23.1%
inhibition ([19]; BGB IC40 combo, at 0.05 µM): -2.9%
inhibition ([19]; at 0.5 µM): -29% (inactive)
inhibition ([19]; cisplatin combo, at 0.05 µM): -2.9%
inhibition ([19]; cisplatin combo, at 0.5 µM): -34.6%
inhibition ([19]; cisplatin combo, at 5 µM): -18.5%
inhibition ([19]; measured here: 5 uM single agent, at 5 µM): -8.66%
log fold change Tl+ flux [14]: -0.0169 (inactive)
log fold change Tl+ flux [15]: 0.0059 (inactive)
log fold change Tl+ flux [16]: -0.0229 (inactive)
log fold change Tl+ flux [17]: -0.022 (inactive)
log fold change Tl+ flux [18]: 0.041 (inactive)

COC(=O)C1=CCCN(C)C1
inhibition [2]: 15.1%
rescue above control [3]: 4.32
glutamate uptake change [4]: 13.8%
inclusion score [5]: 2
aggregation suppression score [6]: 1.35
period change [7]: -0.175 h (inactive)
survival [8]: 7.67 (inactive)
inhibition [10]: 0% (inactive)
fluorescence ratio (interference) [11]: 1 (inactive)
remaining activity [9]: 111% (inactive)
outcome [13]: inactive

Cc1ncc(CNC(=O)N(CCCl)N=O)c(N)n1
period change [7]: -0.065 h (inactive)
inhibition [10]: 2% (inactive)
fluorescence ratio (interference) [11]: 1 (inactive)
remaining activity [9]: 113% (inactive)
outcome [13]: inactive

N[C@@H](Cc1ccc(N(CCCl)CCCl)cc1)C(=O)O
fluorescence slope change [1]: 94.7% (active)
inhibition [2]: 9.42%
rescue above control [3]: -0.78
glutamate uptake change [4]: 15.9%
aggregation suppression score [6]: 1.07
remaining activity [9]: 104% (inactive)

O=c1[nH]oc2c1CCNC2
inhibition [2]: 9.73%
rescue above control [3]: -2.56
glutamate uptake change [4]: 5.07%
inclusion score [5]: 2
aggregation suppression score [6]: 1.43
period change [7]: 0.075 h (inactive)
survival [8]: 19.5 (inactive)
inhibition [10]: -5% (inactive)
fluorescence ratio (interference) [11]: 1 (inactive)
remaining activity [9]: 100% (inactive)
outcome [13]: inactive

CN(C)[C@@H]1C(=O)C(C(N)=O)=C(O)[C@@]2(O)C(=O)C3=C(O)c4c(O)cccc4[C@@](C)(O)[C@H]3C[C@@H]12
fluorescence slope change [1]: 76.3% (active)
inhibition [2]: 61.6%
rescue above control [3]: -1.89
glutamate uptake change [4]: 10.7%
inclusion score [5]: 0
aggregation suppression score [6]: 0.769
survival [8]: 22.6 (inactive)
mean signal [12]: 244 (inactive)

COc1ccc(C(CN(C)C)C2(O)CCCCC2)cc1 (stereo unspecified)
inhibition [10]: -1% (inactive)
fluorescence ratio (interference) [11]: 1.1 (inactive)
mean signal [12]: 261 (inactive)
outcome [13]: inactive
log fold change Tl+ flux [14]: 0.00861 (inactive)
log fold change Tl+ flux [15]: -0.0103 (inactive)
log fold change Tl+ flux [16]: -0.109 (inactive)
log fold change Tl+ flux [17]: 0.0103 (inactive)
log fold change Tl+ flux [18]: -0.0272 (inactive)

CCC1(c2ccc(N)cc2)CCC(=O)NC1=O (stereo unspecified)
inhibition [2]: 22.4%
rescue above control [3]: 12.8
glutamate uptake change [4]: 15.1%
inclusion score [5]: 2
aggregation suppression score [6]: 1.06
period change [7]: 0.015 h (inactive)
survival [8]: 19.8 (inactive)
inhibition [10]: -3% (inactive)
fluorescence ratio (interference) [11]: 1 (inactive)
mean signal [12]: 262 (inactive)
outcome [13]: inactive
log fold change Tl+ flux [14]: 0.023 (inactive)
log fold change Tl+ flux [15]: -0.00163 (inactive)
log fold change Tl+ flux [16]: 0.0191 (inactive)
log fold change Tl+ flux [17]: -0.00575 (inactive)
log fold change Tl+ flux [18]: -0.0116 (inactive)

CC(NC(C)(C)C)C(=O)c1cccc(Cl)c1 (stereo unspecified)
fluorescence slope change [1]: 106% (active)
period change [7]: 0.18 h (inactive)
survival [8]: 16.8 (inactive)
inhibition [10]: -1% (inactive)
fluorescence ratio (interference) [11]: 1 (inactive)
mean signal [12]: 264 (inactive)
remaining activity [9]: 118% (inactive)
outcome [13]: inactive
log fold change Tl+ flux [14]: 0.0198 (inactive) and -0.0218 (inactive)
log fold change Tl+ flux [15]: -0.0525 (inactive) and 0.0137 (inactive)
log fold change Tl+ flux [16]: -0.059 (inactive) and 0.00561 (inactive)
log fold change Tl+ flux [17]: -0.0389 (inactive) and 0.036 (inactive)
log fold change Tl+ flux [18]: -0.014 (inactive) and 0.0171 (inactive)

C=C(C)[C@H]1Cc2c(ccc3c2O[C@@H]2COc4cc(OC)c(OC)cc4[C@@H]2C3=O)O1
fluorescence slope change [1]: 63.7% (active)
inhibition [2]: 5.88%
rescue above control [3]: 0
glutamate uptake change [4]: -44.7%
inclusion score [5]: 2
aggregation suppression score [6]: 0.895
period change [7]: -1.31 h (inactive)
inhibition [10]: -1% (inactive)
fluorescence ratio (interference) [11]: 1 (inactive)
remaining activity [9]: 78.1% (inactive)
outcome [13]: inactive

O=C(O)c1nn(Cc2ccc(Cl)cc2Cl)c2ccccc12
period change [7]: -0.065 h (inactive)
inhibition [10]: -4% (inactive)
fluorescence ratio (interference) [11]: 1 (inactive)
remaining activity [9]: 110% (inactive)
outcome [13]: inactive

C[C@@H]1C[C@@H]([C@H](O)CC2CC(=O)NC(=O)C2)C(=O)[C@@H](C)C1
fluorescence slope change [1]: 14.9% (inactive)
inhibition [2]: 22.7%
rescue above control [3]: -0.63
glutamate uptake change [4]: -43.8%
aggregation suppression score [6]: 0.0281
survival [8]: 0.417 (inactive)
